The assay concerns the target Genome polyprotein (Dengue virus type 2 (strain 16681-PDK53)) (UniProt P29991). Description: flavivirus cap methylation enzyme inhibition – biochemical, confirmation dose response, primary screen (AID 588689). As to conditions: Dengue-2 NS5 methyltransferase capping enzyme assay, at 25 µM, stronger effect = higher value.
Where [1] appears, read: measured here: pilot screen replicate inhibition.

About 1,000 (0.29%) of roughly 340,000 compounds were called active. Rule as the data show it: inconclusive = inhibition above about 29% without an active follow-up result; inactive = below that. These entries were drawn from the full list. Measured potencies and affinities stand elsewhere.

Usually inhibition stands for the relative decrease from the control value, in per cent. As for `Cc1cc(C)c(NC(=O)c2ccc3c(c2)NC(=O)C(C)S3)c(C)c1` (configuration not stated), the inhibition is -0.76% (inactive).
Turning to `O=S(=O)(NCCc1ccc(F)cc1)c1ccc(F)cc1Br`, the inhibition was -1.99% (inactive). Further, under setting [1], the inhibition is -0.92%.
With `CCCCCC(=O)NNC1=NCC(Cc2cccc(Cl)c2)S1` (configuration not stated), the inhibition is -9.62% (inactive).
In the case of `CCN(Cc1cnn(C)c1)Cc1nc(Cc2ccccc2Cl)no1`, the inhibition is -2.18% (inactive).
The same measure, in the same setting: in the case of `CCCCN1C(=O)/C(=C2\SC(N3CCCCC3)=NC2=O)c2ccccc21` it was 1.1% (inactive); in that of `O=C(NCc1ccccc1)c1cccc(S(=O)(=O)N2CCCCC2)c1`, -8.7% (inactive); in that of `COc1ccc(OC)c(/C=N/NC(=O)c2ccncc2)c1`, -7.07% (inactive).
The same measure, in the same setting: in the case of `CCc1ccccc1N(CC(=O)OC)S(C)(=O)=O` it was 3.12% (inactive); in that of `Cc1cc(O)ccc1C1(c2ccc(O)cc2C)OC(=O)c2ccccc21`, -9.01% (inactive).
As for `O=C1OC(c2ccccc2)(c2ccccc2)c2ccccc21`, the inhibition is -6.99% (inactive).
Still for that read-out and setting: the figure for `O=C1OC(c2ccccc2)(c2ccc(O)cc2)c2ccccc21` (configuration not stated) is 0.78% (inactive); for `O=C1OC2(c3ccccc31)c1ccccc1-c1ccccc12` it is 8.53% (inactive).
Same read-out and setting: the figure for `CC1CCCN(C(=O)c2nn(C)c3c2CS(=O)(=O)c2ccccc2-3)C1` (configuration not stated) is -6.35% (inactive).
Still for that read-out and setting: in the case of `COc1ccc(/C=C/C(=O)NC(C)(C)C)cc1S(=O)(=O)N1CCOCC1` it was 3.24% (inactive).
In the case of `O=C(Nc1ccc2oc(=O)ccc2c1)c1cc([N+](=O)[O-])ccc1N1CCOCC1`, the inhibition is -4.64% (inactive).
The same measure, in the same setting: the figure for `Cc1ccc(OC(C)C(=O)N2CC(=O)Nc3ccccc32)cc1` (configuration not stated) is 1.78% (inactive); for `C[C@@H]1CN([C@@H](C)CO)C(=O)Cc2cc(NC(=O)Nc3ccc(F)cc3)ccc2O[C@@H]1CN(C)Cc1ccc(Cl)c(Cl)c1` it is -10.3% (inactive); for `Cc1nc(SCC(=O)NC(C)(C)C)c2c(-c3cccs3)csc2n1` it is -9.82% (inactive).
Same read-out and setting: in the case of `COc1ccc(N2CCN(C(c3nnnn3C3CCCC3)C(C)C)CC2)cc1` (configuration not stated) it was -0.74% (inactive).
As for `Cc1ccc(C)n1Cc1ccccc1Cl`, the inhibition is -24.6% (inactive).
On the same count and under the same terms, in the case of `C=CCNC(=O)COc1c(C)ccc(C)c1C` it was -2.27% (inactive); in that of `CCOC(=O)N1CCC(N2C(=O)c3ccc(C(=O)NCCC(C)C)cc3C2=O)CC1`, -0.65% (inactive); in that of `O=C(Nc1ccc(C(=O)c2ccc(C(=O)O)c(C(=O)O)c2)cc1)c1ccccc1`, 6.21% (inactive).
Same read-out and setting: the figure for `O=C(O)c1ccc(NC(=O)C(c2ccccc2)c2ccccc2)cc1` is -5.43% (inactive).
The same measure, in the same setting: in the case of `CC(C)(C)C(=O)NC1=NN(c2c(Cl)cc(Cl)cc2Cl)C(=O)C1` it was 6.11% (inactive); in that of `NC1=NN(c2c(Cl)cc(Cl)cc2Cl)C(=O)C1`, -5.65% (inactive); in that of `CC(C)/C=C/C(=O)N1CCC(N2CCC(C(=O)NCC3CCCO3)CC2)CC1` (configuration not stated), 6.04% (inactive).
As for `O=C(NCc1ccccn1)c1cccc(S(=O)(=O)N2CCc3ccccc32)c1`, the inhibition was 5.83% (inactive).
Take `O=C(Nc1ccc(O)cc1C(=O)O)c1ccc2c(c1)C(=O)N(Cc1ccco1)C2=O`: the inhibition is -4.89% (inactive).
On the same count and under the same terms, the figure for `Cc1c(NC(=O)c2ccc3c(c2)C(=O)N(Cc2ccco2)C3=O)cccc1C(=O)O` is 6.25% (inactive); for `O=C1CSC(=S)N1/N=C/c1ccc2c(c1)OCCO2` it is -7.17% (inactive).
The same measure, in the same setting: the figure for `Cc1ccc(OCC(=O)NCCNC(=O)c2cnccn2)cc1C` is -4.45% (inactive).
On to `COc1ccccc1C(NC(C)=O)c1cc(Cl)c2cccnc2c1O` (configuration not stated), for which the inhibition was -1.32% (inactive).
On the same count and under the same terms, the figure for `Oc1c(C(Nc2ccccn2)c2cccnc2)cc(Cl)c2cccnc12` (configuration not stated) is -1.46% (inactive).
Same read-out and setting: the figure for `CCOCCSc1n[nH]c(=O)n1CCc1ccccc1` is 0.65% (inactive); for `COC(=O)CCCC1=CC2=CC(=O)C(C)(OC(=O)C3CCCC3)C(=O)C2=CO1` (configuration not stated) it is -2.4% (inactive).
Still for that read-out and setting: the figure for `CCCCC1=CC2=CC(=O)C(C)(OC(=O)C3CCCC3)C(=O)C2=CO1` (configuration not stated) is -4.96% (inactive).
In the case of `O=C(Nc1ccccc1N1CCCCC1)C1CC(=O)N(c2ccccc2F)C1` (configuration not stated), the inhibition is -1.45% (inactive).
Same read-out and setting: in the case of `COCCNc1nc2ccccc2n2cnnc12` it was -9.27% (inactive).
Still for that read-out and setting: the figure for `N#Cc1c2ccc([N+](=O)[O-])cc2[n+]([O-])n1-c1ccccc1` is 15.2% (inactive).
Still for that read-out and setting: in the case of `O=[N+]([O-])c1cc(Br)c(Nc2ccccc2)c([N+](=O)[O-])c1` it was 5.88% (inactive).
On to `CCO[C@H]1OC(C(=O)N2CCN(C)CC2)=C[C@@H](c2ccc(C(F)(F)F)cc2)[C@@H]1CCCO`, for which the inhibition was -3.14% (inactive).
Still for that read-out and setting: in the case of `CC1=NN(C(N)=S)C(=O)C1N=Nc1c(C)cc(C)cc1C` (configuration not stated) it was -2.39% (inactive); in that of `CC1=NN(C(N)=S)C(=O)C1N=Nc1ccc(Br)cc1` (configuration not stated), 7.71% (inactive); in that of `Cc1ccc(Sc2sc(=O)n(C)c2S(=O)(=O)c2ccc(C)cc2)cc1`, -2.3% (inactive).
For the compound `Cc1ccc(Sc2c(C)[nH]n(C(C)(C)C)c2=O)cc1`, the inhibition is -4.77% (inactive). For the same compound, the inhibition under setting [1] is 2.59%.
For the compound `CCOc1ccc(OCc2ccc(C(=O)N(CC)CC)cc2)cc1`, the inhibition was -20% (inactive).
The same measure, in the same setting: in the case of `CCn1c(CSc2nnc(-c3ccncc3)n2C)nc2cc(C(=O)O)ccc21` it was 7.11% (inactive); in that of `CCn1c(CSc2nccn2C)nc2cc(C(=O)O)ccc21`, 1.61% (inactive).
On the same count and under the same terms, in the case of `O=C(CCn1c(=O)oc2ccc(Cl)cc21)NCCCN1CCOCC1` it was -12.3% (inactive).
Same read-out and setting: the figure for `CCOc1ccc2nc(SCC(=O)NC3CCCc4ccccc43)sc2c1` (configuration not stated) is -8.65% (inactive); for `O=C1NC2(CCCCCC2)Cc2ccccc21` it is -4.23% (inactive).
Turning to `Cc1cc(SCC(=O)Nc2ccccc2)n2ncc(-c3ccccc3)c2n1`, the inhibition was -3.11% (inactive).
Still for that read-out and setting: the figure for `Cc1ccc(NC(=O)c2ccc(-n3cccn3)c([N+](=O)[O-])c2)cc1` is 0.68% (inactive); for `O=C1c2ccccc2C(O)(c2ccccc2)N1c1ccncc1` (configuration not stated) it is -5.22% (inactive).
On to `Cc1ccc(N2C(=O)c3ccccc3C2(O)c2ccccc2)cc1` (configuration not stated), for which the inhibition is -0.39% (inactive).
As to `CC1CN(C(=O)c2nn(C)cc2[N+](=O)[O-])CC(C)O1` (configuration not stated), the inhibition was -1.37% (inactive).
The same measure, in the same setting: the figure for `CCCCn1c(-c2cccnc2)nc2cc3[nH]c(=O)c(C(C)C)nc3cc21` is 4.01% (inactive).
On the same count and under the same terms, in the case of `COc1ccccc1OCC#CCSc1ncccn1` it was -53.6% (inactive).
Regarding `C#CCN(C[C@H]1[C@H](OC(=O)Nc2cccs2)[C@H](OC(=O)Nc2cccs2)C[C@H]2C(=O)N(c3ccccc3)C(=O)[C@@H]12)S(=O)(=O)c1ccc(C)cc1`, the inhibition was 2.32% (inactive).
On the same count and under the same terms, in the case of `COc1ccc(S(=O)(=O)/C(C#N)=C/Nc2cccc(F)c2)cc1` it was -2.28% (inactive); in that of `Cc1ccc(F)c(NC(=O)CCc2ccccc2)c1`, -5.56% (inactive); in that of `Cc1ccc(NC(=O)/C(C#N)=N/Nc2ccc(C(=O)O)cc2)c(C)c1`, 3.18% (inactive).
Still for that read-out and setting: in the case of `Cc1ccc(C)c2[nH]c(=O)c(CCNS(=O)(=O)c3ccccc3)cc12` it was -0.7% (inactive); in that of `COc1cc(/C=C2\SC(=S)N(Nc3ccccc3)C2=O)cc(OC)c1OC`, -1.38% (inactive).
For the compound `COc1cc(/C=C2\SC(=S)N(CCC(=O)Nc3ccccc3)C2=O)cc(OC)c1OC`, the inhibition was 0% (inactive).
Still for that read-out and setting: in the case of `Cc1ncsc1CCOC(=O)C12CC3CC(CC(C3)C1)C2` it was -12.1% (inactive); in that of `CCOC(=O)c1c(C)nc(C)c(C(=O)OCC)c1-c1ccc(OC)cc1`, 0.8% (inactive); in that of `O=C(NC(Cc1c[nH]c2ccccc12)C(=O)Nc1ccc(OC(F)(F)F)cc1)c1cccs1` (configuration not stated), -0.91% (inactive).
Same read-out and setting: in the case of `O=C1C=C(O)c2cccc(O)c2C1=O` it was 10.9% (inactive).
Same read-out and setting: in the case of `O=C1C(=O)c2c(ccc3ccccc23)-c2ccccc21` it was 8.87% (inactive); in that of `COc1c(CC=C(C)C)cc(C2CC(=O)c3c(O)cc(O)cc3O2)cc1CC=C(C)C` (configuration not stated), 1.45% (inactive).
As to `COc1cc(C2CC(=O)c3c(O)cc(O)cc3O2)ccc1O` (configuration not stated), the inhibition was -4.19% (inactive).
Take `O=C(Nc1ccccn1)c1ccc(Cl)c(S(=O)(=O)N2CCCC2)c1`: the inhibition was -10.4% (inactive).
On to `O=C(CCN1CCN(CCO)CC1)Nc1cccc(Br)c1`, for which the inhibition was 0% (inactive).
On the same count and under the same terms, in the case of `N#Cc1cc([N+](=O)[O-])ccc1NC(=O)COC(=O)C1CC2CCCC(C1)C2=O` (configuration not stated) it was -2.16% (inactive).
Still for that read-out and setting: the figure for `COc1cc(/C=N/NC(N)=O)ccc1OCC(=O)Nc1ccc(C)c(C)c1` is -9.1% (inactive).
Same read-out and setting: in the case of `CCOc1cc(/C=N\Nc2ccc([N+](=O)[O-])cc2)ccc1OCC(=O)Nc1ccc(C)c(C)c1` it was 22% (inactive); in that of `CCC(=O)Nc1nnc(-c2cccs2)s1`, -6.55% (inactive).
For `COc1cc(/C=C2/SC(N)=NC2=O)ccc1Oc1ccc([N+](=O)[O-])cc1[N+](=O)[O-]`, the inhibition was 4.51% (inactive).
Turning to `CCN(CC)S(=O)(=O)c1ccc(OC)c(NS(=O)(=O)Cc2ccccc2)c1`, the inhibition is -2.33% (inactive).
In the case of `COc1ccc(NS(=O)(=O)Cc2ccccc2)cc1OC`, the inhibition is 0% (inactive).
The same measure, in the same setting: the figure for `COc1ccc([N+](=O)[O-])cc1NS(=O)(=O)Cc1ccccc1` is -3.44% (inactive).
Take `CSc1ccc(S(=O)(=O)Nc2ccc3c(c2)NC(=O)CC3)cc1`: the inhibition was 0% (inactive).
Same read-out and setting: in the case of `CN(CC(=O)Nc1ccc(Cl)c(C(F)(F)F)c1)C(=O)c1cccc2cccnc12` it was 2.2% (inactive); in that of `Cc1ccc(O)c(NC(=O)Cc2ccc3ccccc3c2)c1`, -11.9% (inactive).
On the same count and under the same terms, the figure for `CC(NC(=O)CCNS(=O)(=O)c1cccc2nonc12)c1ccccc1` (configuration not stated) is -6.33% (inactive); for `CCOC(=O)/C(C#N)=C/c1cn(CCC(=O)O)nc1-c1cccc(Cl)c1` it is -8.58% (inactive); for `O=C(O)CCn1cc(/C=C2\NC(=S)N(c3ccccc3)C2=O)c(-c2ccc(Br)cc2)n1` it is 3.12% (inactive).
The same measure, in the same setting: in the case of `Cc1ccc(-c2nn(CCC(=O)O)cc2/C=C\C(=O)c2ccc(Br)cc2)cc1` it was 7.02% (inactive); in that of `NC(=S)N/N=C/c1cn(CCC(=O)O)nc1-c1cccc(Br)c1`, -15.9% (inactive); in that of `O=Cc1cn(CCC(=O)O)nc1-c1cccc(Cl)c1`, -3.9% (inactive).
On to `O=C(O)CCn1cc(/C=C2/NC(=S)N(c3ccccc3)C2=O)c(-c2ccccc2)n1`, for which the inhibition was 2.91% (inactive).
The same measure, in the same setting: the figure for `O=C(O)CCn1cc(C(=O)O)c(-c2ccccc2)n1` is -1.47% (inactive); for `O=Cc1cn(CCC(=O)O)nc1-c1cccc(Br)c1` it is 14.3% (inactive).

(Values after PubChem BioAssay AID588689 (Southern Research Specialized Biocontainment Screening …, 2011).)
